Laboratory results published in paper PMC4336329 (PLoS ONE, 2015).
Hit rate of the full screen: of about 310,000 compounds, about 14,000 (4.5%) showed an effect of 50% or more. Effects have a minus sign here. Shown is part of a subset that was picked to be rich in strong results.

target: human ether-à-go-go-related gene (hERG) potassium channel (human, UniProt Q12809); assay: primary screen, population patch clamp on CHO cells stably expressing hERG; higher = less effect of the substance
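Note: peak tail current of the secondary pulse compared with the same well before compound.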

human ether-à-go-go-related gene (hERG) potassium channel, sequence (Q12809 whole entry, looked up): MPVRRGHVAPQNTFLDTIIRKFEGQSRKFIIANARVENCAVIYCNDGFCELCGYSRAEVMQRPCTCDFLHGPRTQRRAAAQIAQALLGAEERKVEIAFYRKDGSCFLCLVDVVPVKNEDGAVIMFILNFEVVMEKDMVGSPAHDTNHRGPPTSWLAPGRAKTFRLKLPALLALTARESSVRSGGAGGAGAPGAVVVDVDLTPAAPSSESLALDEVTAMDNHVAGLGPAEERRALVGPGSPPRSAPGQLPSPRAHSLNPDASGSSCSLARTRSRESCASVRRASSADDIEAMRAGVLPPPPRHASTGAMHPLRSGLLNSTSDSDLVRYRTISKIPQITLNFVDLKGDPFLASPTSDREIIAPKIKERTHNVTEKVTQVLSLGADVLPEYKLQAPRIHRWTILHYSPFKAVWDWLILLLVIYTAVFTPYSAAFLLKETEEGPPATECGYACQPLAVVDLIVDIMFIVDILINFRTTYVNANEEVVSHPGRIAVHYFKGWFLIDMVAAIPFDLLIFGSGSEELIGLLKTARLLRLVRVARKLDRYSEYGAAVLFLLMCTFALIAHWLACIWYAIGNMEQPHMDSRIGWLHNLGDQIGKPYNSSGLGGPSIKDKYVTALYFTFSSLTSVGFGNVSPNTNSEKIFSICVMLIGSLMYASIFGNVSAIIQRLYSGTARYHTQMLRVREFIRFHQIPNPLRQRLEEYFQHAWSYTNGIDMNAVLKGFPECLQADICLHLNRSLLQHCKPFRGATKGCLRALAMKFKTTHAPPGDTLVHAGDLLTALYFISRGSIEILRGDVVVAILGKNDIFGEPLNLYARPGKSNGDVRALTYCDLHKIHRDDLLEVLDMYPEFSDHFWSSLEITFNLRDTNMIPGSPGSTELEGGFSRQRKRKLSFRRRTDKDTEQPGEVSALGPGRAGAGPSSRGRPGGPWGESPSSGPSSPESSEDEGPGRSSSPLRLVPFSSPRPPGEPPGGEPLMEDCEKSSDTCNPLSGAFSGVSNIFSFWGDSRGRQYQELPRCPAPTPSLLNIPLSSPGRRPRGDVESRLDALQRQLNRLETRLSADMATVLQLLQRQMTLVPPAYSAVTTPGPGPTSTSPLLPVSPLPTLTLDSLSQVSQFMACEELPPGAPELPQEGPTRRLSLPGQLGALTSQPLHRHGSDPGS

SMILES	hERG current change (%, negative = inhibition) at 10uM [%]
O=C(NC1CCCc2ccccc21)c1cn2ccccc2n1 (stereo not shown)	-25.5
Cc1ccn2c(=O)nc(SCC(=O)N3CCC(C)CC3)nc2c1	-18.4
CSc1nc(C)c(Oc2ccccc2)c(=O)n1C	5.82
COc1cc(C(=O)N(CCc2ccccc2)C2=CC3CCC(C2)N3C)cc(OC)c1OC.Cl.O (stereo not shown)	-29.2
O=C(/C=C/c1cccc([N+](=O)[O-])c1)NCCSCc1c(Cl)cccc1Cl	-11.9
S=C(NCCc1ccccc1)N1CCCC1	9.47
CC(Oc1ccc(Cl)cc1)c1ccnn1S(=O)(=O)c1ccccc1 (stereo not shown)	5.02
Cc1ccc(CN(C)C(=O)c2ccccc2Sc2ccccc2C#N)cc1	23.4
COCCCNC(=O)C1CCC(CNS(=O)(=O)c2ccc(C)cc2)CC1 (stereo not shown)	14
O=C1/C(=C2\C(=O)N(Cc3ccc(F)cc3)c3ccccc32)SC(=S)N1CCS(=O)(=O)O	4.31
Cc1c(C(=O)N2CCOCC2)c(S(=O)(=O)N2CCN(c3ccc(Cl)cc3)CC2)c(C)n1C	-37.6
O=C(N/C(=C/c1ccc(Br)cc1)C(=O)N1CCOCC1)c1ccc(Br)o1	-70.2
COc1ccc(NC(=S)N(CCCN2CCOCC2)Cc2ccco2)cc1	-7.89
COc1ccccc1N1CCN(C(=O)c2cn(Cc3ccccc3)nc2-c2cccnc2)CC1	-8.12
COCCCN1C(=O)c2ccccc2C1C(=O)NC1CCCCCC1 (stereo not shown)	-2.83
O=C1CC(c2ccccc2)CC(O)=C1C=NCCN1CCN(C(=O)Cc2ccccc2)CC1 (stereo not shown)	-53
CCOc1cc(CN2CCN(c3ncccn3)CC2)ccc1OC	-4.8
CCOCCCNc1nc(-c2ccccc2)nc2ccccc12.Cl	-27.5
CCc1ccccc1N(CC(=O)N1CCN(c2ccccc2F)CC1)S(C)(=O)=O	0.701
COc1cc(/C=N/NC(=O)COc2ccccc2[N+](=O)[O-])ccc1OC(=O)c1ccco1	-1.29
Cc1cc(NC(=O)c2ccc(N3C(=O)C4C5C=CC(C5)C4C3=O)cc2)no1 (stereo not shown)	8.53
CC(Sc1nc2ccccc2c(=O)n1CC1CCCO1)C(=O)NC(C)c1ccccc1 (stereo not shown)	-5.01

SMILES	hERG current change (%, negative = inhibition) at 10uM [%]
CCOC(=O)C1(CC2CCCCO2)CCN(Cc2cn[nH]c2-c2cccc(F)c2)CC1 (stereo not shown)	-53.9
O=C(COC(=O)c1cc(=O)c2ccccc2o1)Nc1ccc2ccccc2c1	17.6
CC(C(=O)N1CCN(c2ccccc2F)CC1)c1ccc([N+](=O)[O-])cc1 (stereo not shown)	-68.4
O=C(Cn1c(=O)n(Cc2ccco2)c(=O)c2ccccc21)NCC1CCCO1 (stereo not shown)	2.5
CC(C)C(=O)Nc1ccc(NC(=O)c2ccc(COc3ccccc3)cc2)cc1	16.3
O=C(CNC(=O)c1ccco1)NCC(=O)OCc1cccc(Cl)c1	-13
Cc1cccc2nc(CSc3nnc(N)s3)cn12	-9.23
COc1ccc(CCC(=O)Nc2ncc(C)s2)cc1OC	16.2
CN(c1ccccc1C(=O)N1CCCC1)S(C)(=O)=O	-9.73
O=C(COc1ccc(Cl)cc1)NC1CC1	5.47
CCC1CCCCN1C/C=C/c1ccccc1[N+](=O)[O-] (stereo not shown)	-60.2
Cc1nn(-c2ccccc2)c(Cl)c1C1C(C#N)=C(N)Oc2c1c(=O)oc1ccccc21 (stereo not shown)	6.87
O=C(O)c1c2c(nc3ccc(Cl)cc13)CCC2	4.39
COc1cc(/C=C2\SC(=S)N(CCC(=O)Nc3ccc(O)cc3)C2=O)cc(OC)c1OC	11.9
CC1=C(C(=O)NC2CC(C)(C)Cc3c2cnn3-c2ccc(C)cc2)OCCO1 (stereo not shown)	3.64
N#Cc1cnn2c(-c3cccc(C(F)(F)F)c3)ccnc12	-52.8
O=C(c1cc(-c2ccc(Cl)c(Cl)c2)on1)N1CCOCC1	-14.1
COc1ccc(OC)c(NC(=O)c2cnc(Nc3ccccc3OC)c3ccccc23)c1	-7.53
COc1cccc(-n2c(O)c(C=NCc3ccccn3)c3ccccc3c2=O)c1	-26.2
O=C(c1ccc(F)c(S(=O)(=O)N2CCOCC2)c1)N1CCN(c2ccc(F)cc2)CC1	-60.5
CNC(=S)N/N=C/c1ccc(N2CCOCC2)s1	51.6
COC(=O)c1cc(C(=O)NNC(=O)c2ccc3c(c2)OCO3)cc([N+](=O)[O-])c1	-7.98

SMILES	hERG current change (%, negative = inhibition) at 10uM [%]
O=C(COC(=O)c1ccccc1NS(=O)(=O)c1cccs1)NCC12CC3CC(CC(C3)C1)C2	5.15
Cc1c(CN2CCCC(C(=O)Nc3cccc(-n4cccn4)c3)C2)cnn1C (stereo not shown)	7.86
O=C(OCCN1CCN(C2=NS(=O)(=O)c3ccccc32)CC1)c1cccc(Br)c1	-68.6
O=C(Nc1cc2c(cc1Br)OCCO2)c1cccnc1	1.58
CN(C)CCOC(=O)c1sc2ccccc2c1Cl.Cl	-29.4
CC(C)Sc1nc(N2CCOCC2)c2c(c1C#N)CC(C)(C)SC2	5.69
COC(=O)C1=CO[C@@H](C)[C@@H]2CN(CCc3c[nH]c4ccccc34)CC[C@H]12	-57
CC(C)C(=O)Nc1ccc(Cc2ccc(NC(=O)C(C)C)c(O)c2)cc1O	-23
Cn1nnc2cc(C(=O)N3CCN(c4ccccc4)CC3)ccc21	-3.95
COc1ccccc1N(Cc1ccccc1)S(=O)(=O)c1cccc(C(=O)O)c1	10.9
O=S1(=O)CCOC[C@H](Cc2ccccc2)N1Cc1ccccc1	-37.8
Cc1cc(Cl)ccc1NC(=O)CN1C(=O)CSc2ccc(S(=O)(=O)N3CCOCC3)cc21	-18.7
CCOc1ccc(N(CC(=O)Nc2c(C)n(C)n(-c3ccccc3)c2=O)S(=O)(=O)c2ccccc2)cc1	-55.2
CCOC(=O)c1ccc(NC(=O)N2C3CCCC2CC(NC(C)=O)C3)cc1 (stereo not shown)	-11.6
COc1ccc(NC(=O)CN2C3CCC2CC(O)(c2cccnc2)C3)cc1OC (stereo not shown)	0.385
CCOC(=O)N1CCN(C(=O)COC(=O)C2CCN(S(=O)(=O)c3c(C)c(C)cc(C)c3C)CC2)CC1	-51.9
CCOC(=O)c1c(C)[nH]c(C)c1S(=O)(=O)N(C)CC(=O)NCc1cccc(C)c1	-13.3
COc1cc(Br)c(C2C(C#N)=C(N)Oc3n[nH]c(-c4cccnc4)c32)cc1OC (stereo not shown)	6.8
COc1ccc(C(=O)Nc2ccc3nc(N4CCCCC4)cc(C)c3c2)cc1OC	-56.8
COC(=O)Cn1cnc2scc(-c3ccc(C)cc3)c2c1=O	7.31
COc1ccc(/C=C/C(=O)N(c2ccccn2)C2CCCCC2)cc1OC	-6.44
CCOc1ccc(S(=O)(=O)N(CC)CC(=O)N2CCOCC2)cc1C	6.73

SMILES	hERG current change (%, negative = inhibition) at 10uM [%]
CCOC(=O)c1c(C)n(C)c2ccc(O)c(CN3CCCCC3)c12	-55.5
CCC(CC)C(=O)Nc1cc([N+](=O)[O-])ccc1F	-2.25
CC(C)Cc1nc(SCC(=O)NCC2CCCO2)c2c(=O)n(C)c(=O)n(C)c2n1 (stereo not shown)	-0.141
O=C(O)CN1CCc2ccccc2C1	21.3
CN(C(=O)CSC1=Nc2ccccc2C2=NC(c3ccccc3)C(=O)N12)C1CCCCC1 (stereo not shown)	-73
C=CCn1c(SCn2nnc3ccccc3c2=O)nnc1-c1ccc(Cl)cc1	-61.2
Cc1ccc(CNc2ccc3nnc(-c4ccccc4)n3n2)cc1	15.7
CCOC(=O)C1(CC2CCCCO2)CCN(Cc2nc3ccccc3nc2C)CC1 (stereo not shown)	-21.2
CCOc1ccc(N2C(=O)CC(NC3CCN(C(=O)c4cccs4)CC3)C2=O)cc1 (stereo not shown)	-24.7
O=C(NC1CCN(c2ncccn2)CC1)c1ccccc1F	18.6
Cc1cc(C(=O)NC2CC(C)(C)Cc3c2cnn3-c2ccccc2)n[nH]1 (stereo not shown)	-19.2
Cc1ccc(Cn2nnnc2CN2CCC(n3nnc4cc(C(F)(F)F)ccc43)CC2)cc1	2.84
CCC(C)[C@H](NC(=O)NC1CCCc2ccccc21)C(=O)O (stereo partly shown)	20.6
CCOc1ccc(S(=O)(=O)n2ccc(C)n2)cc1	10.9
Cl.O=C(NCCN1CCOCC1)c1ccc(Cl)c(S(=O)(=O)N2CCCCCC2)c1	-40.1
CCN1CCN(S(=O)(=O)c2ccc(Oc3ccccc3OC)cc2)CC1	-15
OCC1(Cc2ccc(Cl)cc2)CCN(Cc2ccccc2F)CC1	-69.2
O=C(O)C1Cc2ccccc2N2CCCC12 (stereo not shown)	20
O=C(CCn1cccc1)Nc1ccc(OC(F)(F)F)cc1	2.32
O=C(C1CCN(S(=O)(=O)c2cccnc2)CC1)N1CCN(c2cccc(Cl)c2)CC1	-31.5
O=C(CN1CCN(Cc2ccc3c(c2)OCO3)CC1)Nc1ccc(N2CCOCC2)cc1	-6.54
Cc1c(O)ccc2c(CN(C)Cc3ccccc3)cc(=O)oc12	10.2
